Gli-Sufu block = Gli-Sufu pathway antagonists, primary screen, luciferase luminescence, Sufu-KO-LIGHT cells, uHTS. Sufu-KO-LIGHT fibroblasts, Gli luciferase reporter luminescence. 340,000 compounds, 0.74% hits. AID 588413, 2011. inhibition, % at 5 µM;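 active means inhibition above about 55%, limit read from the data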
CSC inhib = cancer stem cell viability inhibitors, primary screen, luminescence | cancer stem cell-like cells viability | inhibition, % at 7.5 µM | 300,000 compounds, 1.1% hits | AID 2717, 2010; in the data active means inhibition above about 75%; inconclusive means no clear call, values can overlap the other calls; tested in HMLE shEcad cells
Shn3 3UTR inh = reduction of Shn3 3'UTR firefly luciferase signal, primary screen, Schnurri-3 inhibitor project, cell-based, Clone20 osteoblasts, set 2; Clone20 osteoblast Shn3 3'UTR firefly luciferase, 24 h; AID 588674, 2011; 360,000 compounds, 0.52% hits; inhibition, % at 12.5 µM;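 active means mean inhibition of at least 75% with every replicate also reaching 75%; inconclusive means mean inhibition at least 75% but some replicate below; inactive means mean inhibition below 75%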
PAX8 inh HTS = inhibitors of PAX8-driven TPO luciferase reporter, primary screen, RMG-I cells, single concentration; SteadyGlo, 24 h; inhibition, % at 12.6 µM; 360,000 compounds, 1.2% hits;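 active means mean replicate inhibition at least 60% with every replicate also reaching 60%; inconclusive means only one of the two criteria is met; inactive means mean below 60% and not all replicates reaching 60%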;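 further: luciferase light reporting Pax8 driven TPO promoter activity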
Mdm2-MdmX inh = inhibitors of human Mdm2-MdmX association, primary screen, cell-based, luminescence, split luciferase, SaOS-2, uHTS. Protein Mdm4 (Homo sapiens) + E3 ubiquitin-protein ligase Mdm2 (Homo sapiens), …. 330,000 compounds, 3% hits. SaOS-2 split-luciferase Mdm2/MdmX complementation. AID 485346, 2010. inhibition, % at 8 µM;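 active means inhibition of at least 50% at 8 µM in the primary screen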
Target sequence (O15151 whole entry, looked up): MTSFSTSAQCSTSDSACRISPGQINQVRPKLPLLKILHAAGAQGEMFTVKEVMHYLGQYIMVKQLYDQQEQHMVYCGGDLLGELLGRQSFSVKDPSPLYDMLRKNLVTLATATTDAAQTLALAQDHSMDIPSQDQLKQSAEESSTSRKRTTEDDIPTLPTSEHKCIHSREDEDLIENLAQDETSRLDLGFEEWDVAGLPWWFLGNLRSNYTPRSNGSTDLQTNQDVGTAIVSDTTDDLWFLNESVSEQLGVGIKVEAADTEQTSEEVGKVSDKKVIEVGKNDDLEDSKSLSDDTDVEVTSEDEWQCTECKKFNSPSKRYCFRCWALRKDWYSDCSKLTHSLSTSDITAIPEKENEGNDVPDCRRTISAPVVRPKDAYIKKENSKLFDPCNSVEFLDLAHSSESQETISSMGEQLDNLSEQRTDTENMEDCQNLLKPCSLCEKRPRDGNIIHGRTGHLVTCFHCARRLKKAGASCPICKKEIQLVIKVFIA
Target sequence (Q00987 whole entry, looked up): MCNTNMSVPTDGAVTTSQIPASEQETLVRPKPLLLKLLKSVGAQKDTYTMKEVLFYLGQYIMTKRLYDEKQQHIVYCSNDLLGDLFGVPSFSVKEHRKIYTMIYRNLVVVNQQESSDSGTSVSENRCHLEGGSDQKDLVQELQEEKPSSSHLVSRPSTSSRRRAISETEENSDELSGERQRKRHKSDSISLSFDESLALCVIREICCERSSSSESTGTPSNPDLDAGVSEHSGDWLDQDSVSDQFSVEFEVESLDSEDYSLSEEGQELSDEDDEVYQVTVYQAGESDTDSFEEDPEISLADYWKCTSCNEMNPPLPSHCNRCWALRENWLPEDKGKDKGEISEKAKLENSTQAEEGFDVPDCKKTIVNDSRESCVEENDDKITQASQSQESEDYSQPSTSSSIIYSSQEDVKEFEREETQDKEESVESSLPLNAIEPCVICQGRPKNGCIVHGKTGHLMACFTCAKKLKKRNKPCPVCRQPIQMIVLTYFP
Beta cell apopt = inhibitors of cytokine-induced beta cell apoptosis, primary screen, luminescence; INS-1E cytokine-induced death, ATP luminescence, 48 h; percent of positive-control rescue, neutral wells zero; protection from apoptosis, % (concentration not given with the values); 300,000 compounds, 0.8% hits; AID 435005, 2010;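 active means Every replicate reaches about 75%, or at least half do and their mean reaches it too, limit read from the data; inconclusive means At least half of replicates reach the limit but their mean does not; inactive means Under half of replicates reach the limit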;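 further: higher means more ATP so stronger rescue from cytokine killing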
Gli-Sufu confirm = Gli-SUFU pathway antagonists, confirmation, single concentration, luciferase luminescence, Sufu-KO-LIGHT cells; shares compounds with Gli-Sufu block; Gli luciferase reporter; inhibition, % at 5 µM; 2,500 compounds, 40% hits; AID 602428, 2012;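 active means mean inhibition at 5 µM reaching about 45%, limit read from the data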
SufuKO cytotox = cytotoxicity in Sufu-KO-LIGHT cells, confirmation, cytotoxicity control for Gli-SUFU antagonist project, cell-based, ATP luminescence, single concentration. shares compounds with Gli-Sufu block. cytotoxicity, % at 5 µM. 2,500 compounds, 32% hits. AID 651994, 2013;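 active means mean cytotoxicity at 5 µM above about 25%, limit read from the data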;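 further: cells exposed to compound overnight for roughly 16 to 18 hours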
Wnt3a cs = Wnt3a reporter signal inhibition, confirmation, counter-screen for Gli-SUFU antagonist project, Wnt-LIGHT cells, luminescence, single concentration; Wnt3a-driven luciferase reporter; inhibition, % at 6.25 µM; 2,500 compounds, 20% hits; shares compounds with Gli-Sufu block;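 active means mean inhibition above about 25%, limit read from the data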
Hits are given with their value; i = inactive; ? = inconclusive; nt = not tested or not shown. Sampled rows, rich in hits. Any-hit rate of the full collection: about 4%.

SMILES | Gli-Sufu block | CSC inhib | Shn3 3UTR inh | PAX8 inh HTS | Mdm2-MdmX inh | Beta cell apopt | Gli-Sufu confirm | SufuKO cytotox | Wnt3a cs
Cc1cnc(NC(=O)c2ccc(-c3ccc([N+](=O)[O-])cc3)o2)s1 | i | i | i | i | i | i | nt | nt | nt
O=C1N[C@H](Cc2ccccc2)COC(=O)[C@@H](Cc2ccc(F)cc2)CC/C=C/C[C@H]1CC(=O)N(CCO)Cc1ccccc1 | i | i | i | i | i | i | nt | nt | nt
Cc1cc(=O)[nH]c(N2CCOCC2)n1 | i | i | i | i | i | i | nt | nt | nt
COC(=O)C[C@H]1C[C@@H]2c3cc(NC(=O)CC4CC4)ccc3O[C@@H]2[C@H](CO)O1 | nt | nt | nt | i | nt | nt | nt | nt | nt
CCCc1cc(=O)oc2cc(C)cc(OCC(=O)N3CCC(C(=O)O)CC3)c12 | i | i | i | nt | i | nt | i | i | i
O=C(NN=C1CCCC1)c1ccc(O)cc1 | i | i | i | i | i | nt | i | i | i
Cc1cccc(-c2nc(CSCC(=O)NCc3cccs3)c(C)o2)c1 | 55 | i | i | i | i | i | i | i | i
CC(C)NC(=O)Nc1ccc2c(c1)CC(=O)N([C@H](C)CO)C[C@@H](C)[C@@H](CN(C)S(=O)(=O)c1ccccc1)O2 | nt | nt | nt | i | nt | nt | nt | nt | nt
CC1CC(=O)N(c2ccc(C(C)C)cc2)C(=O)C1 | i | i | i | i | i | i | i | i | i
Cc1cccc(C)c1NC(=S)N(CCN1CCCCCC1)Cc1ccco1 | i | i | i | i | i | i | i | i | i
C[C@@H]1CN([C@@H](C)CO)C(=O)Cc2cc(NC(=O)Nc3ccc(C(F)(F)F)cc3)ccc2O[C@@H]1CN(C)S(=O)(=O)c1ccc(F)cc1 | nt | nt | nt | i | nt | nt | nt | nt | nt
CCCCOc1ccccc1NC(=O)c1scc2c1OCCO2 | 56 | nt | i | i | nt | nt | i | i | i
COc1ccc2[nH]c(C)c(CCNC(=S)Nc3ccccc3C)c2c1 | 69.0 | i | i | i | i | nt | i | i | i
C[C@@H]1CN([C@H](C)CO)C(=O)c2cc(NC(=O)Cc3ccccc3)ccc2O[C@@H](C)CCCCO[C@@H]1CN(C)S(=O)(=O)c1cccs1 | nt | nt | nt | i | nt | nt | nt | nt | nt
COc1ccc(N2CCN(S(=O)(=O)c3ccc(OC)c(C(=O)N4CCCC4)c3)CC2)cc1 | 70.3 | i | i | i | i | i | i | i | i
Cc1ccc(S(=O)(=O)N(C)C[C@H]2Oc3ccc(NS(C)(=O)=O)cc3CC(=O)N([C@@H](C)CO)C[C@@H]2C)cc1 | nt | nt | nt | i | nt | nt | nt | nt | nt
CC(=O)c1cnc(N2CCCCC2)nc1C | 56 | i | i | nt | i | i | i | 29 | i
CC(C)(C)[S@@](=O)N1Cc2cc(C(=O)NC3CCCCC3)nc(-c3cccc(Br)c3)c2[C@H]1CCO | nt | nt | nt | i | nt | nt | nt | nt | nt
COCC(=O)Nc1ccc2c(c1)C(=O)N(C)[C@@H]1CC[C@H](CC(=O)O)O[C@@H]1CO2 | nt | nt | nt | i | nt | nt | nt | nt | nt
COc1ccc(-n2cc(-c3ccccc3)[n+]3c2CCCCC3)cc1 | 85 | i | i | i | i | 99 | 87 | 28 | 37
C/C=C/c1ccc([C@H]2[C@@H](CO)N(C(=O)C3CCC3)C23CN(S(=O)(=O)CC)C3)cc1 | nt | nt | nt | i | nt | nt | nt | nt | nt
NNC(=O)c1csc(-c2cccc(C(F)(F)F)c2)n1 | 95 | i | i | i | i | i | i | i | i
COc1ccccc1C#Cc1ccc2c(c1)O[C@@H](CN(C)Cc1ccncc1)[C@@H](C)CN([C@@H](C)CO)S2(=O)=O | nt | nt | nt | i | nt | nt | nt | nt | nt
CCOC(=O)C1=CN(Cc2ccco2)S(=O)(=O)N(CC)C1c1ccccc1 (stereo not drawn) | i | nt | i | i | i | nt | i | i | i
CCOC(=O)c1c(NC(=O)C2C3C=CC(C3)C2C(=O)O)sc2c1CCC(C)C2 (stereo not drawn) | i | i | i | i | i | i | nt | nt | nt
SMILES | Gli-Sufu block | CSC inhib | Shn3 3UTR inh | PAX8 inh HTS | Mdm2-MdmX inh | Beta cell apopt | Gli-Sufu confirm | SufuKO cytotox | Wnt3a cs
COc1ccc(NS(=O)(=O)c2ccc(N/N=C(\C)c3ccncc3)c([N+](=O)[O-])c2)cc1 | 66 | i | i | i | i | i | 66 | i | 35
CCCNC(=O)N1C[C@@H](O)COC[C@H]2O[C@@H](CC(=O)N3CCC(Cc4ccccc4)CC3)CC[C@@H]21 | nt | nt | nt | i | nt | nt | nt | nt | nt
Cc1nn2c(N3CCOCC3)cc(C(C)C)nc2c1-c1ccccc1 | i | i | i | i | i | i | nt | nt | nt
CCOC(=O)C(=O)Nc1ccc(F)cc1 | i | i | i | nt | i | i | nt | nt | nt
CCC1(O)C(=O)OCc2c1cc1n(c2=O)Cc2cc3cc(O)ccc3nc2-1 (stereo not drawn) | i | nt | i | nt | nt | nt | 64 | 51 | i
CCOc1ccc(-c2nc(CSCC(=O)NC3CC3)c(C)o2)cc1 | 90 | i | i | nt | i | i | 93 | i | i
CCOc1ccc(Cl)cc1CNc1nnnn1C | i | i | i | i | i | i | i | i | i
CN1C(=O)c2cc(NC(=O)C3CCC3)ccc2OC[C@H]2O[C@H](CC(=O)NCCc3ccncc3)CC[C@@H]21 | nt | nt | nt | i | nt | nt | nt | nt | nt
C/C(=C\C(=O)c1ccc(Br)cc1)NNC(=O)c1ccccc1 | i | i | i | i | i | nt | i | i | i
